The whole screen tested about 220,000 compounds, of which about 2,400 (1.1%) were called active. Not shown: some 7% with an inconclusive outcome. Calls follow the shape of the dose curve; as a rule, active = well fitted inhibition curve with a large enough effect; inconclusive = small, poorly fitted or top-dose-only effect, or effect the other way; inactive = no such curve, though single readings can be large or run the other way. The list comes from a sample in which actives are over-represented; it also holds similar structures and randomly drawn compounds. A call without a number means that no potency is given here.

The values below come from PubChem BioAssay AID1688 (National Center for Advancing Translational Sciences (NCATS), 2009).
Potency is read from the fitted curve at half-maximal effect.

The nature of the assay: qHTS Multiplex Assay to Identify Dual Action Probes in a Cell Model of Huntington: Aggregate Formation (GFP). Also: nearly all actives have a fitted effect of over 60% in size. To be noted: PC12 HttQ103-GFP aggregates, Acumen cytometry, 40 h; series mostly up to 9.22 µM. In outline:
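PC12/HTTQ103-GFP, ecdysone-inducible; teb 100 nM; cpd qHTS titration; GFP aggregates read on laser cytometer, Ex 488/Em 500-530 nm.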
For orientation: In qHTS, concentration-response curves come from the screen itself.
In the case of `COc1cccc(/C=N/NC(=O)c2cccc([N+](=O)[O-])c2)c1OS(=O)(=O)c1ccc(C)cc1`, the Potency result is “inactive”.

For `c1ccc(Nc2nc(N3CCOCC3)c3ccccc3n2)cc1`, the Potency was 12.6 µM (active).

As for `CC(NC(=O)C(C)(C)C)C(c1cccs1)N1CCN(Cc2ccccc2)CC1` (stereo unspecified), the Potency entry was “inactive”.

For `CCOc1cc(N2CCOCC2)c(OCC)cc1NC(=O)c1cc(C)nc2ccccc12`, the Potency entry was “inactive”.

Take `CCOC(=O)c1c(-c2ccc(C)cc2)csc1/N=C(\C)C1=C(O)c2ccccc2C1=O`: the Potency entry was “inactive”.

On to `O=C(Nc1ccc(Br)cn1)C1CCN(S(=O)(=O)c2cccs2)CC1`, for which the Potency entry is “inactive”.

For `CN(C)c1ccnc2sc3c(=O)n(Cc4ccccc4)cnc3c12`, the Potency is 7.08 µM (active).

As for `O=C(CCl)Nc1ccc(Sc2ccc(NC(=O)CCl)cc2)cc1`, the Potency entry was “inactive”.

Consider `O=c1c2ccccc2nc2n1C(CSCc1ccccc1)CS2` (stereo unspecified), for which the Potency is 11.2 µM (active).

`COc1ccc(S(=O)(=O)Nc2cccnc2)c(Cl)c1Cl`: the Potency entry was “inactive”.

Turning to `O=c1[nH]n2c(-c3ccccc3)nc(O)c2c2ccccc12`, the Potency entry was “inactive”.

Take `O=c1c([N+](=O)[O-])cc(C(F)(F)F)cn1Cc1cccc(Cl)c1`: the Potency result is “inactive”.

In the case of `O=C(C[n+]1cc(-c2ccc(Cl)c(Cl)c2)n2c1CCC2)c1cccs1`, the Potency result was “inactive”.

Regarding `O=P(O)(O)OC[C@H](O)CO`, the Potency entry is “inactive”.

As for `N/C(=N/O)c1cccn1Cc1ccccc1[N+](=O)[O-]`, the Potency entry was “inactive”.

As to `CN(CC(O)COc1ccc(S(=O)(=O)N2CCOCC2)cc1Cl)C1CCCCC1` (stereo unspecified), the Potency result was “inactive”.

Take `COc1ccccc1Oc1ccc(S(=O)(=O)Nc2cccnc2)cc1`: the Potency was 11.2 µM (active).

Regarding `O=C(NNC(=O)c1cnccc1C(F)(F)F)c1ccc(Cl)cc1`, the Potency result is “inactive”.

Consider `c1ccc(-c2nc(NCc3ccco3)c3ccccc3n2)cc1`, for which the Potency result is “inactive”.

For `CC(C)Cc1ccc(S(=O)(=O)N2CCN(C(=O)c3ccco3)CC2)cc1`, the Potency was 10 µM (active).

With `CN1CCN(S(=O)(=O)c2ccc(NC(=O)c3ccco3)cc2)CC1`, the Potency entry was “inactive”.

With `Cc1ccc(F)cc1NC(=O)Cc1nn(C)c(=O)c2ccccc12`, the Potency was 14.1 µM (active).

Consider `O=c1c([N+](=O)[O-])cccn1Cc1ccc(F)cc1Cl`, for which the Potency is 10 µM (active).

In the case of `COC(=O)c1cccc(NS(C)(=O)=O)c1`, the Potency entry is “inactive”.

Regarding `CCOC(=O)C1=C(N)N2C(=O)C(C)SC2=C(C(=O)OCC)C1c1cc(OC)c(OC)c(OC)c1` (stereo unspecified), the Potency entry was “inactive”.

Consider `COC(=O)c1ccc(Cc2ccccc2)o1`, for which the Potency is 0.0004 µM (active).

As to `CCOC(=O)CNC(=O)CSc1nnnn1-c1cc(C)ccc1C`, the Potency entry was “inactive”.

As for `NC(=O)Cc1ccc2c(c1)[nH]c1ccccc12`, the Potency result was “inactive”.

Regarding `Cc1cc(N2CCN(Cc3ccc4c(c3)OCO4)CC2)n2ncnc2n1`, the Potency entry is “inactive”.

As for `COc1ccc(-c2nn(C)c(=O)c3ccccc23)cc1NC(=O)COc1ccccc1`, the Potency result was “inactive”.

Take `COc1ccccc1CNC(=O)CCn1c(=O)sc2ccccc21`: the Potency entry was “inactive”.

Consider `CC(CO)(CO)NC(=O)c1ccc(=O)[nH]n1`, for which the Potency result was “inactive”.

On to `O=C(Nc1nnc(-c2ccco2)o1)c1ccc(S(=O)(=O)N2CCOCC2)cc1`, for which the Potency entry is “inactive”.

With `CCn1c(NCCc2ccc(OC)c(OC)c2)nc2c1c(=O)n(C)c(=O)n2C`, the Potency result was “inactive”.

Consider `CCOC(=O)C1C(c2ccc(OC)c(OC)c2)c2c([nH][nH]c2=O)CC1(C)O` (stereo unspecified), for which the Potency result is “inactive”.

As to `C=CCN(c1ccccc1C(=O)NCC(=O)OCC)S(=O)(=O)c1ccc(C)cc1`, the Potency result was “inactive”.

In the case of `O=C(Nc1ccccc1C(F)(F)F)N1CCCC1c1cccnc1` (stereo unspecified), the Potency result was “inactive”.

On to `CCOC(=O)c1c(C)[nH]c2c1-c1ccccc1C(=O)C2=O`, for which the Potency was 5.01 µM (active).

As for `Cc1ccc(C)c2c1cc(C)c1nnc(SCC(=O)Nc3cccc(C(=O)O)c3)n12`, the Potency result was “inactive”.

Turning to `Cc1oc2c(c1C(=O)N1CCOCC1)C(=O)c1ccccc1C2=O`, the Potency was 10 µM (active).

Take `CSc1nc(N(C)NC(=O)c2cccc(C)c2)c2ccccc2n1`: the Potency was 1.26 µM (active).

For `CCc1c(C)nc2c(-c3ccccc3)c(C)nn2c1Nc1ccc(NC(C)=O)cc1`, the Potency result is “inactive”.

Regarding `O=S(=O)(Nc1ccc(OC(F)(F)F)cc1)c1cccc2nonc12`, the Potency result is “inactive”.

Take `Cc1ccc(CSc2nnc(-c3cnccn3)n2C)cc1`: the Potency result was “inactive”.

Consider `COC(C(=O)Nc1ccc(C(C)=O)cc1)c1ccccc1` (stereo unspecified), for which the Potency result is “inactive”.

As to `O=C1CCCN1CCCNc1ncnc2c1[nH]c1ccccc12`, the Potency entry is “inactive”.

Consider `CCOc1ccc(-n2c(O)c(/C=N/Nc3nnc(C)c(=O)[nH]3)c3ccccc3c2=O)cc1`, for which the Potency result is “inactive”.

With `CN(C)S(=O)(=O)c1ccc(NC(=O)COC(=O)Cn2[nH]c(=O)c3ccccc3c2=O)cc1`, the Potency result is “inactive”.

On to `Cn1nc(C(F)(F)F)c(-c2ccc(F)cc2)c1NC(=O)CSCC(=O)O`, for which the Potency result was “inactive”.

With `O=C(CSc1nc(-c2ccco2)cc(C(F)(F)F)n1)NCc1cccs1`, the Potency was 15.8 µM (active).

Consider `O=C(Nc1cnn(Cc2ccc(Cl)cc2)c1)C1CCCC1`, for which the Potency was 0.794 µM (active).

As for `Cc1ccc(NC(=O)C(C)c2cccc(C(=O)c3ccccc3)c2)cc1` (stereo unspecified), the Potency was 25.1 µM (active).

Take `Cc1cccc(Cn2c(N3CCN(c4ccccc4)CC3)nc3c2c(=O)n(C)c(=O)n3C)c1`: the Potency result is “inactive”.

For `Cc1c(S(=O)(=O)NCc2ccccc2)c(=O)n(C)c(=O)n1C`, the Potency result was “inactive”.

As to `O=C(CCCN1C(=O)/C(=C/c2ccco2)SC1=S)Nc1ccccc1`, the Potency was 25.1 µM (active).

`CCCCNc1nc2c(c(=O)[nH]c(=O)n2C)n1CCOc1ccccc1`: the Potency result was “inactive”.

For `O=C(NCCCn1ccnc1)C(=O)NCC1OCCN1S(=O)(=O)c1cc(F)ccc1F` (stereo unspecified), the Potency result is “inactive”.

Regarding `CCNC(=S)N1CCN(C(=O)c2ccco2)CC1`, the Potency entry is “inactive”.

Turning to `CCc1ccc2nc(Nc3ncc(C(C)=O)c(C)n3)nc(C)c2c1`, the Potency result is “inactive”.

Take `CN(C)c1cc[n+](Cc2ccccc2)cc1`: the Potency was 7.08 µM (active).

Regarding `Cc1cccc(Cn2c(SCCO)nc3c2c(=O)n(C)c(=O)n3C)c1`, the Potency result was “inactive”.

In the case of `COc1ccc(NC(=O)C(Br)C(C)C)cc1` (stereo unspecified), the Potency was 0.891 µM (active).

As for `COC(=O)c1sccc1NC(=O)CC1C(=O)NCCN1C(=O)Nc1ccc(F)cc1F` (stereo unspecified), the Potency entry was “inactive”.

Turning to `CCCCNC(=O)OCCSCCS(=O)(=O)c1ccc(Cl)cc1`, the Potency result is “inactive”.

Regarding `O=C(O)c1ccc(NC(=O)C2CCCCC2)cc1`, the Potency entry is “inactive”.

As for `O=C(Nc1cc(C(F)(F)F)ccc1Cl)c1cc(C2CC2)on1`, the Potency entry was “inactive”.

With `CC(Oc1ccc2ccccc2c1)C(=O)NNC(=S)NC(=O)c1ccco1` (stereo unspecified), the Potency was 11.2 µM (active).

In the case of `CC(C)Sc1nnc([C@H](Cc2ccccc2)NC(=O)OC(C)(C)C)o1`, the Potency entry is “inactive”.

For `Cc1ccc(Cl)c(OCC(=O)NN2CCN(C)CC2)c1`, the Potency result is “inactive”.

Take `O=C(N/N=C/c1ccccn1)c1cccnc1`: the Potency result is “inactive”.

For `O=S(=O)(c1ccc(Cl)cc1)N1CCCN(c2ccc(C(F)(F)F)cn2)CC1`, the Potency result is “inactive”.

For `COc1ccc(C(C)=O)cc1COc1ccc(Cl)c(C)c1`, the Potency result is “inactive”.

With `COc1cccc(OC)c1CN(C)C(=O)c1cnccc1C(F)(F)F`, the Potency entry is “inactive”.

Consider `O=C(CN1C(=O)c2cccc3cccc(c23)C1=O)N1CCCCC1`, for which the Potency entry is “inactive”.

With `O=C(CSc1nc2[nH]ncc2c(=O)n1-c1ccccc1)N1CCCc2ccccc21`, the Potency result was “inactive”.

Consider `Cc1c(CCC(=O)O)c(=O)oc2cc3occ(-c4ccccc4)c3cc12`, for which the Potency entry is “inactive”.

As to `Cc1ccc(S(=O)(=O)NNC(=S)NC(C)(C)C)cc1`, the Potency result was “inactive”.

As to `CC(=O)NC(CC(=O)Nc1nccs1)c1ccccc1` (stereo unspecified), the Potency entry is “inactive”.

With `Cc1nc(SCC(=O)N2CC(=O)Nc3ccccc32)c2c(C)c(C)sc2n1`, the Potency result was “inactive”.

For `COC(=O)c1ccccc1NC(=O)CSc1nnnn1C`, the Potency entry is “inactive”.

For `COc1ccc(CCN2C(=O)CC(N3CCC(C(N)=O)CC3)C2=O)cc1OC` (stereo unspecified), the Potency entry was “inactive”.

In the case of `CCOC(=O)C1=C(c2ccc(OC)cc2)C(=O)c2ccccc2C1=O`, the Potency is 11.2 µM (active).

As for `CC(O)COc1ccccc1` (stereo unspecified), the Potency entry was “inactive”.

On to `Clc1cccc(-c2nc(NCC3CCCO3)c3ccccc3n2)c1` (stereo unspecified), for which the Potency entry is “inactive”.

In the case of `c1ccc(-c2nnc(N3CCOCC3)c3ccccc23)cc1`, the Potency entry is “inactive”.

On to `COc1cc(OC)nc(S(C)(=O)=O)n1`, for which the Potency result was “inactive”.

`O=C(O)CC1=C(Nc2ccccc2)C(=O)N(c2ccccc2)C1c1ccc(Cl)cc1` (stereo unspecified): the Potency entry is “inactive”.

For the compound `O=C1N(c2ccccc2)C(=Nc2ccccc2)SC12CC2`, the Potency result is “inactive”.

As for `CCCCC(C(=O)OCC(=O)c1ccc(OC)cc1)N1C(=O)c2ccccc2C1=O` (stereo unspecified), the Potency entry is “inactive”.

As to `CC(=O)c1sc(NC(=O)c2ccc(C)cc2)nc1C`, the Potency entry was “inactive”.

Regarding `COc1ccc(Cn2c(=O)sc3ccccc32)cc1OC`, the Potency was 0.631 µM (active).

As for `COc1ccc2c(c1)SC(C)CC2=O` (stereo unspecified), the Potency result was “inactive”.

In the case of `CCCC(=O)Nc1nnc(-c2ccccc2)o1`, the Potency entry was “inactive”.

Consider `CC1CCCCN1S(=O)(=O)c1ccc(C(=O)Nc2nnc(-c3cccs3)o2)cc1` (stereo unspecified), for which the Potency is 11.2 µM (active).

For `O=C(N/N=C\c1cccc(Br)c1)c1ccccc1-n1cccc1`, the Potency result was “inactive”.

Take `O=C(CSc1nc2ccccc2c(=O)n1CCCO)N1CCc2ccccc21`: the Potency result is “inactive”.

With `COc1ccc(Nc2nc(-c3ccccc3)cs2)cc1`, the Potency result is “inactive”.

`Cn1c(=O)n(C)c(=O)n(CC(=O)N2CCCCC2)c1=O`: the Potency is 3.55 µM (active).

With `CN(C)C(=O)c1coc2nc3ccccc3nc12`, the Potency result was “inactive”.

For the compound `O=C(CCC(=O)Nc1ccccc1)N/N=C/c1ccccc1F`, the Potency entry was “inactive”.

For the compound `Cc1ccc(N=Nc2c(C)[nH]n(-c3ccccc3)c2=O)cc1`, the Potency result was “inactive”.

Consider `O=C(NCc1ccncc1)C(=O)NCc1ccco1`, for which the Potency result was “inactive”.

Consider `O=C(N/N=C/c1ccccc1O)/C(=C/c1ccccc1)CCO`, for which the Potency was 7.94 µM (active).

As to `CCOC(=O)CSc1nnc(NC(=O)c2cccc(S(=O)(=O)N3CCCCC3)c2)s1`, the Potency entry was “inactive”.

On to `CC1Cc2ccccc2N1S(=O)(=O)c1ccc(Cl)nc1` (stereo unspecified), for which the Potency result is “inactive”.

For the compound `COC(=O)[C@@H]1CC2=CC(=O)CC[C@]2(C)[C@@]23O[C@@H]2C[C@@]2(C)[C@@H](CC[C@@]24CCC(=O)O4)[C@H]13`, the Potency result is “inactive”.

Consider `CCOc1cccc(NC(=O)CC#N)c1`, for which the Potency is 1.78 µM (active).

On to `C/[N+]([O-])=C\c1ccc([N+](=O)[O-])o1`, for which the Potency result is “inactive”.

On to `Cc1nnc(N/N=C/c2ccccn2)[nH]c1=O`, for which the Potency result is “inactive”.

For the compound `Nc1nnc(SCC(=O)NC2CCCc3ccccc32)s1` (stereo unspecified), the Potency result is “inactive”.

For `CC(C)(C)n1cnnc1Sc1ccc([N+](=O)[O-])cn1`, the Potency entry was “inactive”.
